Assay outcomes: PubChem BioAssay, National Center for Advancing Translational Sciences (NCATS)
Many of the other results were omitted from the sample, so hits are more common in it than they were.
ALOX12 inh: Primary qHTS assay for inhibitors of human arachidonate 12S-lipoxygenase (ALOX12): Round 2; Polyunsaturated fatty acid lipoxygenase ALOX12 (Homo sapiens), P18054; purified 12hLO, xylenol orange hydroperoxide absorbance; Potency, µM (series often up to 108 µM), inactives show top-dose activity change, negative = inhibition, most hits filed as inhibitors; 580,000 compounds, 1.1% hits; AID 1671190, 2021; also: potency is read from the fitted curve at half-maximal effect
Target sequence (P18054 whole entry, looked up): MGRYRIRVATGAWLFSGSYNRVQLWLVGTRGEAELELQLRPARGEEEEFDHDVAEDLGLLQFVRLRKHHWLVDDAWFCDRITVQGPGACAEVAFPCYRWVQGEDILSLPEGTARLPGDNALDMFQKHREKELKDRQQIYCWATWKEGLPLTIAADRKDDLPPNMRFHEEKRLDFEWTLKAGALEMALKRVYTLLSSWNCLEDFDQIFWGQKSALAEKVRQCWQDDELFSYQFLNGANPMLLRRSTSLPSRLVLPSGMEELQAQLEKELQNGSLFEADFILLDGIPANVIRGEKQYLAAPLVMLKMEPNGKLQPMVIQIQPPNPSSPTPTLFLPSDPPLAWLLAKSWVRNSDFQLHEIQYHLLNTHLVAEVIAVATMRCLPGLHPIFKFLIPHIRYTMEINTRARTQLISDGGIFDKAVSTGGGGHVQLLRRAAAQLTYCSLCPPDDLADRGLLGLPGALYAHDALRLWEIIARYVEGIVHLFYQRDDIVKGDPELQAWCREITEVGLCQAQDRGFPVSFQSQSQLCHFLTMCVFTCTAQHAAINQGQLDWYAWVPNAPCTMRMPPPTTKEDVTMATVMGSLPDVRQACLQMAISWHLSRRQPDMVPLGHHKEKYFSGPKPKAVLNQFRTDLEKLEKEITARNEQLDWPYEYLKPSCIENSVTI
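Purified human 12hLO (150 nM final) in 25 mM Hepes, 0.01% Triton X-100, pH 7.0 was preincubated 15 min at room temperature with compound. Then 40 uM arachidonic acid was added, 30 min. Hydroperoxide was read by Fe-XO absorbance ratio 573/405 nm.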
HT1080NT lethal: qHTS for induction of synthetic lethality in tumor cells producing 2HG: qHTS for the HT-1080-NT fibrosarcoma cell line | HT-1080-NT fibrosarcoma viability, CellTiter-Glo ATP luminescence, 48 h | Potency, µM (highest dose often 46.1 µM), inactives show at the highest dose activity, negative = less viability, most hits filed as cytotoxic | 360,000 compounds, 1.6% hits;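 also: NT is the 2HG producing partner of a matched IDH1 knockdown line; potency is read from the fitted curve at half-maximal effect; 0% = DMSO-treated cells and -100% = media-only wells without cells; nearly all actives have a fitted effect of over 55% in size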
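Luminescent CellTiter-Glo readout after 48 hours of compound exposure at 37 degrees C defined viability of HT-1080-NT cells. Activity was normalized to DMSO wells and cell-free media wells; concentration-response curves were fitted and assigned curve classes.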
DT40 TDP1 no CPT: qHTS for Inhibitors of human tyrosyl-DNA phosphodiesterase 1 (TDP1): qHTS in cells in absence of CPT. DT40 Tdp1-/- hTDP1 cells, no CPT, ATP luminescence, 48 h. 420,000 compounds, 15% hits. AID 686978, 2013. Potency, µM (series often up to 46.2 µM), without a hit: at the highest dose activity change, negative = growth inhibition, usual class: inhibitors; also: potency is read from the fitted curve at half-maximal effect; nearly all actives have a fitted effect of over 55% in size
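A cellular qHTS used chicken DT40 cells lacking endogenous Tdp1 but carrying stably transfected human TDP1. Compounds were applied without camptothecin, and cell growth kinetics were judged by ATP-dependent luminescence after ≥48 hr.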
IL-1B inflam inh: qHTS for Inhibitors of Inflammasome Signaling: IL-1-beta AlphaLISA Primary Screen; THP-1 LPS/ATP IL-1B secretion, AlphaLISA, 16 h; hits give low values; activity change, % at 57.5 µM; 360,000 compounds, 4.7% hits; AID 743279, 2014; in the data active = activity change below about -50%; inconclusive = mostly about -30% to -49%
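Secreted IL-1B measured by AlphaLISA bead assay after 16 h compound exposure of THP-1 cells; compounds (final up to 57.5 uM) added 1 h before LPS (250 ng/mL) and ATP (1.25 mM) stimulation; lower signal means less secretion.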
TDP1 cell CPT: qHTS for Inhibitors of human tyrosyl-DNA phosphodiesterase 1 (TDP1): qHTS in cells in presence of CPT | chicken DT40 Tdp1-/-;hTDP1 cells + 20 nM CPT, ATP luminescence, 48 h | Potency, µM (highest dose often 46.2 µM), for the others: at the top dose activity change, negative = growth inhibition, hits mostly inhibitors | 420,000 compounds, 12% hits; also: potency is read from the fitted curve at half-maximal effect; nearly all actives have a fitted effect of over 55% in size
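Cell growth measured by CellTiter-Glo luminescence after a minimum 48 h, 37 C compound exposure with 20 nM CPT in Tdp1-knockout DT40 cells stably expressing hTDP1, seeded 400/well; qHTS titration format.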
HT1080 IDH1KD tx: qHTS for induction of synthetic lethality in tumor cells producing 2HG: qHTS for the HT-1080-IDH1KD cell line; Potency, µM (top dose mostly 46.1 µM), without a hit: at the highest dose activity, negative = toxicity, actives largely listed as cytotoxic; HT-1080 IDH1 knockdown viability, ATP luminescence, 48 h; 360,000 compounds, 2% hits;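 also: potency is read from the fitted curve at half-maximal effect; 0% = DMSO wells and -100% = cell-free medium wells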
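Cytotoxicity counter-line: IDH1KD HT-1080, 48 h, CellTiter-Glo. Curves classed by r2, magnitude and activity.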
The depositor's hits bear a star; ? = inconclusive; / = no result shown; [ ] = remark or other dose. Unless noted, calls follow the shape of the dose curve; as a rule, active = well fitted curve in the direction sought with a large enough effect; inconclusive = small, poorly fitted or top-dose-only effect, or another doubt; inactive = no such curve, though single readings can be large; an effect the other way counts as inactive or inconclusive. Unless noted, % is scaled to controls: 0 for no effect and ±100 for the full control effect.

SMILES	ALOX12 inh	HT1080NT lethal	DT40 TDP1 no CPT	IL-1B inflam inh	TDP1 cell CPT	HT1080 IDH1KD tx
COc1ccc(N=C2O/C(=C/c3sc(=S)n(CC4CCCO4)c3O)N=C2C#N)cc1 (stereo unspecified)	456%	0%	29µM*	-12	?	-20%
Cc1ccc(COc2ccc(CNCCCN3CCCCCC3=O)cc2)cc1	?	-29%	18µM*	-64*	?	-16%
C(=C\c1sc(Nc2ccccc2)n[n+]1-c1ccccc1)/c1ccccc1	50µM*	-6%	8.2µM*	-98*	5.2µM*	-8%
CN(C)C(=O)c1ccc(Br)s1	-13%	/	/	/	/	/
O=C1C(c2ccncc2)=C(O)c2ccccc21	0%	-3%	18µM*	-11	?	-8%
CC1(C(=O)NS(=O)(=O)C2CC2)CCCN(C(=O)c2ccccc2OC(F)(F)F)C1 (stereo unspecified)	4%	22%	9.2µM*	12	?	11%
COc1cc2c(cc1OC)C(C)N(S(=O)(=O)c1ccc(C)cc1)CC2 (stereo unspecified)	0%	-3%	?	8	-19%	2%
Cc1ccc(NC(=O)COc2c(CO)cc(F)cc2CO)cc1	-26%	/	/	/	/	/
Cc1ccc(C(=O)C(C)OC(=O)Cc2n[nH]c(=O)c3ccccc23)cc1 (stereo unspecified)	?	-13%	18µM*	9	12µM*	-13%
COc1ccc(NC(=O)Cn2c(-c3ccc(Cl)cc3)nc(C)cc2=O)cc1OC	9%	/	/	/	/	/
COc1ccc(N2CC(C(=O)N3CCC(C(=O)N4CCCC4)C3)NC2=O)cc1 (stereo unspecified)	47%	/	/	/	/	/
O=C(O)c1ccc(N/N=C/c2ccc(-c3cc(Cl)ccc3Cl)o2)cc1	-24%	?	?	?	26µM*	16µM*
Cc1cccc(NC(=O)c2cc(-c3ccccn3)nc3ccccc23)c1C	-9%	?	13µM*	-27	23µM*	-21%
Cn1c(=O)c2c(nc(Br)n2CCc2ccccc2)n(C)c1=O	0%	-5%	?	-2	?	1%[9.24 µM]
Cc1[nH]c2ccccc2c1C(=O)CN1CCCCC1CCO (stereo unspecified)	-8%	-7%	16µM*	11	?	-3%
Cc1ccc(-n2nc3c(=O)n(CCCC(=O)NCc4ccccc4Cl)nc(C)c3c2C)cc1	1%	-7%	18µM*	-9	?	1%
CCOc1ccc(NC(=O)Cn2c(-c3ccccc3)nc(C)cc2=O)cc1	45%	/	/	/	/	/
CC(=O)Oc1ccc2c(C)c(CCC(=O)NCc3nc(-c4ccccc4)no3)c(=O)oc2c1	-3%	/	/	/	/	/
CSc1nc(C)c2cc(C)oc2n1	0%	10%	-17%	0	0%	16%
O=S1(=O)CCS(=O)(=O)C1c1ccccc1	0%	23µM*	?	?	?	21µM*
O=C(/C=C/c1ccc(F)cc1)c1ccccc1Br	-17%	-18%	16µM*	?	?	?
